Unmarked numbers belong to inactive results.
These molecules were tested on Scedosporium aurantiacum CBS 136046 (assay: growth inhibition relative to DMSO control (OD600); higher = more antifungal activity, active = 80 or more; extreme values may be limits of the assay). Conditions: 5 µM; 72 h; 37 °C.
Molecule `O=C(N[C@H](Cc1cccc2ccccc12)C(=O)NCCc1c[nH]cn1)C1Cc2ccccc2C1` has a growth inhibition of 2.31%. With `C(=C\c1nc2ccccc2[nH]1)/c1ccc2c(c1)OCO2` the growth inhibition was 17.1%. For `C[C@@H](c1nc(-c2ccc(C#N)cc2)cs1)[C@](O)(Cn1cncn1)c1ccc(F)cc1F`, the growth inhibition was 60.6%. `CC(C)Oc1ccc(-n2cnc3cc(/C=C\c4ccc(C(C)(C)O)cc4)ccc32)cc1` gave a growth inhibition of 28.5%. With `CCC[C@@H]1C[C@@H](C(=O)N[C@@H]([C@H]2O[C@H](SC)[C@H](O)[C@@H](O)[C@H]2O)[C@H](C)Cl)N(C)C1` the growth inhibition was 16.8%. `Cc1c(OCC(F)(F)F)ccnc1C[S+]([O-])c1nc2ccccc2[nH]1` (stereo not drawn) was tested, and the growth inhibition was 39.8%. `CCOC(=O)/C=C/[C@H](C[C@@H]1CCNC1=O)NC(=O)[C@@H](CC(=O)[C@@H](NC(=O)c1cc(C)on1)C(C)C)Cc1ccc(F)cc1` was tested, and the growth inhibition was 1.27%. With `CCCCC(CC)CNC(=N)NC(=N)NCCCCCCNC(=N)NC(=N)NCC(CC)CCCC` (stereo not drawn) the growth inhibition was 85% (active). `COc1ccc(-n2cnc3cc(NCc4ccco4)ccc32)cc1` was tested, and the growth inhibition was 9.11%. `O=C(O)c1cc(-c2ccc(Br)cc2)nc2ccc(Cl)cc12` showed a growth inhibition of 15.5%. With `CSc1ccc2c(c1)C(N1CCN(C)CC1)Cc1ccccc1S2` (stereo not drawn) the growth inhibition was 46.7%. `CCN(CC)CCCC(C)Nc1ccnc2cc(Cl)ccc12` (stereo not drawn) was tested, and the growth inhibition was 21.6%. For `CCCCN1C[C@H](O)[C@@H](O)[C@H](O)[C@H]1CO`, the growth inhibition was 3.51%. `Oc1c(C(Nc2ccccn2)c2ccccc2)ccc2cccnc12` (stereo not drawn) was tested, and the growth inhibition was 35.9%. For `Oc1cccc(C(Nc2nccs2)c2ccc3cccnc3c2O)c1` (stereo not drawn), the growth inhibition was 5.56%. Work on `FC(F)(F)c1cc(C(F)(F)F)c2ccc3nc(-c4nnco4)cn3c2n1` yielded a growth inhibition of 4.29%. In the case of `CCc1nc2ccc(Cl)cn2c1C(=O)NCc1ccc(N2CCC(c3ccc(OC(F)(F)F)cc3)CC2)cc1`, the growth inhibition is reported as 21.8%. Molecule `CCc1cc(Cc2cnc(N)nc2N)cc2c1N(C)CCC2C` (stereo not drawn) has a growth inhibition of 16.8%. Work on `Fc1ccc2c(/C=C/c3cccnc3)c[nH]c2c1` yielded a growth inhibition of 5.3%. `COc1cc(NC(=O)CN2C(=O)NC(c3ccccc3)(c3ccccc3)C2=O)cc(OC)c1` gave a growth inhibition of 0%. With `CC(C)N(c1cc(-c2ccccc2)sc1C(=O)O)C(=O)[C@H]1CC[C@H](C)CC1` the growth inhibition was 16.1%. `O=C(N[C@H](CCS)C(=O)N[C@H](Cc1ccccc1)C(=O)O)c1cc2ccccc2[nH]1` showed a growth inhibition of 23.5%. `COc1ccc2nc(-c3ccccc3)cc(O)c2c1` showed a growth inhibition of 17.5%. For `O=C(O)/C=C/C=C/c1cccc(Oc2cc(Cl)cc(Cl)c2)c1`, the growth inhibition was 13.8%. In the case of `O=C(c1nc2c(C(F)(F)F)cc(C3CC3)cn2c1Cl)N1CCN([C@H]2CC[C@H](O)CC2)C(=O)C1`, the growth inhibition is reported as 4.91%. `CC1=C(/C=C/C(C)=C/C=C/C(C)=C/C(=O)Nc2ccc(O)cc2)C(C)(C)CCC1` was tested, and the growth inhibition was 14.5%. `Cc1ccc(NC(=O)c2cc(Cl)ccc2O)cc1` gave a growth inhibition of 4.62%. `COc1cc(NCc2ccc3nc(N)nc(N)c3c2C)cc(OC)c1OC` showed a growth inhibition of 0.273%. Work on `CC[C@H](CO)Nc1nc(NCc2ccccc2)c2ncn(C(C)C)c2n1` yielded a growth inhibition of 10%. `CCC(C)NCC(O)Cn1c2ccc(Cl)cc2c2cc(Cl)ccc21` (stereo not drawn) gave a growth inhibition of 25%. `Cc1ccn2c(C(=O)NCc3ccccc3)c(C)nc2c1` gave a growth inhibition of 34%. With `Cc1cc(CCCOc2c(C)cc(-c3noc(C(F)(F)F)n3)cc2C)on1` the growth inhibition was 9.58%. `CCn1cc(C(=O)O)c(=O)c2cc(F)c(N3CCNC(C)C3)c(F)c21` (stereo not drawn) was tested, and the growth inhibition was 4.34%. For `Cc1ccc(S(=O)(=O)Nc2cccc3cccnc23)cc1`, the growth inhibition was 42.5%. `CC(C)(C)NC(=O)[C@@H]1C[C@@H]2CCCC[C@@H]2CN1C[C@@H](O)[C@H](Cc1ccccc1)NC(=O)[C@H](CC(N)=O)NC(=O)c1ccc2ccccc2n1` showed a growth inhibition of 15%. `O=c1cc(OCc2ccccc2)ccn1Cc1ccccc1` gave a growth inhibition of 9.92%. With `CC[C@@H]1C(=O)OC[C@@H]1Cc1cncn1C` the growth inhibition was 0%. For `COc1cccc(N2CCN(C3=Nc4c(F)cccc4[C@H](CC(=O)O)N3c3cc(C(F)(F)F)ccc3OC)CC2)c1`, the growth inhibition was 9.61%.

Reference: the supplement of paper PMC9897528
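Further: conidia screened in RPMI 1640 medium under 5% CO2, growth read by spectrophotometer, medium with 0.5% DMSO serving as the untreated reference.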
